Measured values as given in PubChem BioAssay (NCI).
This is part of a sample that, as a whole, favours compounds with a hit. Of some 83,000 tested, about 20% had one in any assay.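 Results are percent growth after 48 hours of single-concentration exposure. 100 means growth as in untreated cells, lower positive values show inhibition; negative values down to -100 show cell death.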 Calls of active or inactive are those of the source. The calls were made as follows: active = growth percent below 10; inactive = the rest.

tested on: MALME-3M melanoma; experiment: NCI-60 one-dose screen, 48 h (100 = growth as untreated, 0 = no growth, -100 = all killed); settings: 10 µM unless noted

Structure (SMILES) | growth
CCOC(=O)CC1CSC(Nc2ccccc2)=N1 (stereo unspecified) | 102% (inactive)
O=S(=O)(Nc1cc(Sc2cccc3cccnc23)c(O)c2ccccc12)c1ccccc1 | 0.404% (active)
COc1ccc(C(=O)c2cc3c(N)c(C(=O)Nc4ccccc4)sc3nc2C)cc1 | 62.7% (inactive)
N=c1c(S(=O)(=O)c2ccccc2)cc2c(=O)n3ccccc3nc2n1CC1CCCO1 (stereo unspecified) | 118% (inactive)
CC(C)(C)c1cc(Cl)c(O)c(CNCCO)c1 | 112% (inactive)
CCN(CC)CCN1C(=O)c2c(c(C)c3c(oc4ccc(O)cc43)c2C)C1=O | 73.3% (inactive)
Fc1cccc(-c2ccc3c(c2)C2(CCNCC2)CN3)c1 | 109% (inactive)
C=CC(=O)Nc1ccc(Oc2nccc(Nc3nnc(-c4ccc(C)cc4)s3)n2)cc1 | 52.6% (inactive)
NC1(CO)COC(c2ccccc2)OC1 (stereo unspecified) | 109% (inactive)
CCNc1ccc(-c2nc3ccccc3n3cccc23)cc1 | 92.2% (inactive)
CC[N+]1(CC)CC[N+]2(CCCC(C)CC2)CC1 (stereo unspecified) | 97.6% (inactive)
N=C(N)c1ccc(-c2ccc(-c3ccccc3)s2)cc1 | 97.2% (inactive)
O=C(CSc1nc(-c2ccccc2)cc(=O)[nH]1)Nc1nc(-c2ccccc2)cs1 | 110% (inactive)
Cc1nnc(-c2ccc3c(c2)nc(/C=C/c2ccccc2)n3C2CCCCC2)o1 | 95% (inactive)
O=S(=O)(NCCNc1nccc(-c2c(-c3ccc(F)c(O)c3)nc3sccn23)n1)c1ccc(F)cc1 | 5.92% (active)
CCN(CC)CCCN1C(=O)c2c(c(C)c3c(oc4ccc(O)cc43)c2C)C1=O | 87% (inactive)
CCCCCCCCCCCCCCCCCC1=NC(C)(C)CN1CC(C)O (stereo unspecified) | 97.4% (inactive)
C#CC#CC#CC#CC#CC#CC#CC#CCC1OC[C@H](COC(=O)O[C@@H](C(=O)O[C@H]2C[C@@]3(O)[C@@H](OC(=O)c4ccccc4)[C@@H]4[C@]5(OC(C)=O)CO[C@@H]5C[C@H](O)[C@@]4(C)C(=O)[C@H](OC(C)=O)C(=C2C)C3(C)C)[C@@H](NC(=O)c2ccccc2)c2ccccc2)O1 (stereo partly specified) | 47.2% (inactive)

Structure (SMILES) | growth
Cc1ccc(Cl)cc1NC(=O)c1sc2nc3c(cc2c1N)C(=O)CCC3 | 81.1% (inactive)
CC(=O)Oc1ccc(OC(C)=O)c2ccccc12 | 107% (inactive)
O=C(NNC(=O)c1nc2cc(F)ccc2n2cccc12)c1cnccn1 | 37.7% (inactive)
C[C@H](C(=O)N(CCc1ccc(Cl)c(Cl)c1)Cc1cncs1)[C@@H]1CC[C@H](C[C@H](C)n2cc(CN3CCC(c4ccc(Cl)cc4)CC3)nn2)O1 | 101% (inactive)
O=C(CC(=O)Nc1cccc(C(=O)O)c1)Nc1cccc(C(=O)O)c1 | 104% (inactive)
C=C1CC[C@@H]2C(C)(C)[C@@H](O)CC[C@@]2(C)[C@@H]1COc1ccc2ccc(=O)oc2c1 | 89% (inactive)
CCS/C(Nc1ccccc1)=C(\C#N)C(=O)Nc1ccc(OC)cc1 | 55.6% (inactive)
Nc1nc(NC(=O)Nc2ccc(C(=O)O)cc2)nn1-c1ccc(S(N)(=O)=O)cc1 | 85.7% (inactive)
N#Cc1c(-c2ccccc2)nc(SCc2nnc(-c3ccc(Cl)cc3)o2)[nH]c1=O | 88.9% (inactive)
CCN(CC)c1ccc(/C=N/NC(=O)Cc2ccc(Nc3ccnc(C(F)(F)F)c3)cc2)c(O)c1 | 15.5% (inactive)
CC[C@]12C=CCN3CC[C@@]4(c5ccc(OC)cc5N(C)[C@H]4[C@@](O)(C(=O)OC)[C@@H]1OC(=O)CCC[P+](c1ccccc1)(c1ccccc1)c1ccccc1)[C@@H]32 | -12.4% (active)
Oc1c(CN2CCC(N3CCCCC3)CC2)cc(Cc2cc(CN3CCC(N4CCCCC4)CC3)c(O)c3ncccc23)c2cccnc12 | 15.4% (inactive)
Nc1c(C(=O)Nc2cccc(Cl)c2)sc2nc3c(cc12)CCCC3 | 102% (inactive)
C=C(c1ccc(OC)c(/C=C/C(=O)c2ccc3c(c2)OCO3)c1)c1cc(OC)c(OC)c(OC)c1 | 67.2% (inactive)
CCCCCN(CCCCC)CC(O)c1cc(C)c2ccc3cc(C(C)C)ccc3c2c1 (stereo unspecified) | 53.9% (inactive)
O=C1/C=C/[C@@H](O)[C@@H]2C[C@@H](O)C[C@H]2/C=C/CCC[C@H](CCO)O1 | -11.4% (active)
CC(=O)/C(=C/c1ccc([N+](=O)[O-])cc1)C(=O)c1ccccc1 | 89.1% (inactive)
CC1(C)CC[C@]23CC[C@]4(C)[C@H](CC[C@@H]5[C@@]6(C)C/C(=C/c7ccncc7)C(=O)C(C)(C)[C@@H]6CC[C@]54C)[C@H]2[C@H]1OC3 | 87.9% (inactive)
